Data on 94 molecules can be found in PubChem BioAssay AID1578 (Sanford-Burnham Center for Chemical Genomics, 2009).

In all, about 290,000 compounds went through this assay and about 3,000 (1%) were called active. Shown is part of a subset that was picked to be rich in actives. Unmarked numbers belong to inactive results. Rule as the data show it: active = inhibition mostly above about 36% (no sharp cut-off); inactive = mostly below about 34%.

This assay can be described thus: NOD1 signaling inhibitors, primary screen, cell-based, luminescence, uHTS (AID 1578).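 Also: HEK-293T reporter cells stimulated with the NOD1 agonist gamma-tri-DAP.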 The settings on record: NOD1-driven NF-kB luciferase reporter cells, at 4 µM, hits give high values.
As to `Cc1ccc2nc(SCc3ccccc3)c(C=O)c(=O)n2c1`, the inhibition was -41.8%. To `CC(CN1CCOCC1)OC(=O)c1ccc(C(C)(C)C)cc1` (centres undefined) belongs 68.1% (active); to `CC1Cc2cc(S(=O)(=O)N3CCC(C(N)=O)CC3)ccc2N1C(=O)C1CC1` (centres undefined), -42.9%; to `Cc1ccc(C(=O)N2CCN3C(=O)c4ccccc4C23c2ccc(Cl)cc2)cc1` (centres undefined), -52.7%. On to `O=c1c2c(nc3cc(-c4ccc(F)cc4)[nH]n13)CCCC2`, for which the inhibition was -40.5%.

On to `COc1cc(NC(C)=O)ccc1-c1cc2ccccc2oc1=O`, for which the inhibition was 34.7%. For `Clc1ccc(CSc2ncccn2)cc1` the value was -34.4%; for `CC1(C)CC(=O)c2sc(NC(=O)CCS(=O)(=O)c3ccccc3)nc2C1`, 71% (active). To `Cc1ccc(Nc2nc(-c3ccccc3)cs2)nc1` belongs -37%; to `O=C(CSc1nc2ccccc2n1-c1ccccc1)Nc1ncc(Cl)cc1Cl`, 48.8%; to `Cc1ccccc1-c1ccc(=O)n(CC(=O)Nc2ccc(-n3cnnn3)cc2)n1`, -5.3%. To `CC(C)On1c(SCC(=O)N(C)C)nc2ccccc2c1=O` belongs -1.8%.

As to `Cc1oc(-c2ccccc2Cl)nc1CS(=O)CC(=O)NCc1cccs1` (centres undefined), the inhibition is -13.9%.

For `Oc1c(N=Nc2ccccn2)ccc2ccccc12`, the inhibition is 96.4% (active).

On to `O=C(Nc1ccc(F)cc1)c1nc[nH]c1C(=O)O`, for which the inhibition is -6.5%. For the molecule `COc1ccc(C(=O)NCC(=O)OCC(=O)Nc2cc(OC)ccc2OC)cc1`, the inhibition was -4.7%.

`Cc1ccc(OCC(=O)NCCN2CCOCC2)cc1C`: the inhibition was -3.4%. To `Cc1cc(C)c(S(C)(=O)=O)c(S(=O)(=O)c2ccc(Cl)cc2)n1` belongs -33.9%; to `O=C(N/N=C/c1ccc([N+](=O)[O-])o1)c1ccc(O)cc1`, 6.8%; to `Cc1ccc(S(=O)(=O)N(CC(=O)Nc2cccnc2)c2cccc([N+](=O)[O-])c2)cc1`, -14.2%. As to `Cc1ccc(NC(=O)c2ccc(CN3CCc4ccccc4C3)cc2)cc1`, the inhibition was 42.4%. As to `CN(C)CC(CCCCC(CN(C)C)C(=O)c1ccccc1)C(=O)c1ccccc1` (centres undefined), the inhibition was -4.1%.

As for `Cc1cc(C)c(C)c(S(=O)(=O)NCC(=O)NCC2CCCCC2)c1C`, the inhibition was -8.5%. For `C=C1CCC[C@]2(C)C[C@H]3OC(=O)C(CN(C)CC(OC)OC)[C@H]3CC12` (some centres undefined), the inhibition is -4.9%. With `c1ccc(-c2nc3ccccc3[nH]2)cc1`, the inhibition was -1.5%. Turning to `COc1cc(C(=O)Nc2sc3c(c2C(=O)O)CCC3)cc(OC)c1OC`, the inhibition is 7.5%. To `Cc1cccc(N2CCN(c3nc4nonc4nc3N3CCSCC3)CC2)n1` belongs -22.4%; to `COc1cccc(C(=O)NC2CCN(CC(=O)Nc3nccs3)CC2)c1`, 7.4%. In the case of `COC(=O)c1ccccc1NS(=O)(=O)c1ccc(NC(C)=O)cc1`, the inhibition was 0.6%. In the case of `COc1ccc(C)cc1NS(=O)(=O)c1ccc(-c2cnc(C3CC3)o2)cc1`, the inhibition is 25.1%. To `CC(C)(C)C(=O)COC(=O)c1cc2ccccc2cc1O` belongs -26.6%; to `COc1ccc(-n2c(Cc3cccn3C)nnc2SCC(=O)Nc2ccc(Cl)cc2)cc1`, 39.9%; to `O=C(CNS(=O)(=O)c1ccccc1)NCC(=O)OCc1ccc(Cl)cc1`, -12.2%. Take `COC(=O)COc1cccc2c(=O)n(CC(=O)NCCc3ccccc3)ccc12`: the inhibition is -38.1%. To `Cc1ccc2occ(/C=N/NC(=O)c3ccccc3O)c(=O)c2c1` belongs -14.7%.

Regarding `O=C(CNC(=O)c1ccc2c(c1)OCO2)N/N=C(Br)/C=C/c1ccccc1`, the inhibition is 80% (active). For the molecule `CCN1/C(=C\C(C)=O)Sc2ccc(OC)cc21`, the inhibition was 16.9%. For `COc1cc(CNc2cccc3[nH]c(C(F)(F)F)nc23)cc(OC)c1` the value was 33% (active); for `CCCN(CC(=O)Nc1ccc(NC(C)=O)cc1)CC(=O)Nc1ccc(F)c(F)c1F`, -20.3%. For `NC(=O)/C(=C\c1ccccc1)NC(=O)/C=C/c1ccccc1` the value was -19%; for `O=C(Nc1cc(Sc2ccccn2)cc([N+](=O)[O-])c1)c1cccc(Cl)c1`, 15.3%.

On to `Cc1ccc(Oc2cnc3ccccc3n2)cc1`, for which the inhibition is 18.8%. For `Cc1ccc(NC(=O)Nc2nnc(CSCCOc3ccc(Cl)cc3)s2)cc1` the value was -1.1%; for `CCc1cc(/C(Cc2ccccn2)=N\Nc2ccccc2)c(O)cc1O`, -20.2%; for `Fc1ccccc1/C=N/Nc1nc2ccccc2o1`, -1.1%. As to `Cc1nc2ccc3[nH]snc3c2n1`, the inhibition is 20.2%. Take `CC(=O)n1c2ccccc2c2ccccc21`: the inhibition is 11.7%.

For the molecule `Cc1[nH]n(-c2cccc3ccccc23)c(=O)c1/C=N/NC(=O)c1cccc([N+](=O)[O-])c1`, the inhibition is -8.2%. To `O=C(COC(=O)CSCC(=O)N1CCCCC1)Nc1ccc(Cl)cc1` belongs 0%; to `COc1cc(C(=O)N/N=C/c2ccc3c(c2)c2ccccc2n3C)ccc1O`, 32.9%. To `CCN(CC)S(=O)(=O)c1cc([N+](=O)[O-])ccc1NNC(=O)Nc1ccc(F)cc1` belongs 2%; to `Cc1ccc(C(NC(=O)N2CCCCC2)=C(Cl)Cl)cc1F`, 74% (active). For `CCOC(=O)CON1C(=O)C(=O)N(OCC(=O)OCC)C2CCCCC21` (centres undefined), the inhibition is -26.3%. To `CCn1cc(C(=O)NCc2ccc3c(c2)OCO3)c(=O)c2cc(F)c(N3CCN(C(=O)c4ccco4)CC3)cc21` belongs 82.7% (active); to `O=C(CN1CCN(c2ccccc2)CC1)Nc1ccc(Oc2ccccc2)cc1`, -2.2%. For `O=C(c1ccccc1)N1CCN2C(=O)c3ccccc3C12c1ccc(Cl)cc1` (centres undefined) the value was -44.9%. For `COc1ccc(-c2nc3c4ccccc4ccn3c2CN2CCCCC2)cc1OC` the value was -8.1%; for `COc1ccc(C)cc1NC(=O)CSc1nnc(COc2ccc(C)cc2)n1Cc1ccco1`, 28.5%; for `Clc1ccccc1OCCCOc1cccc2cccnc12`, -0.6%. As for `Cc1ccc2c(c1)c(=O)c1c3n2CCN(C(=O)CCl)C3CC1` (centres undefined), the inhibition is 105% (active). To `COC(=O)c1cccc(Cn2cc([N+](=O)[O-])cn2)c1` belongs -7.1%; to `O=C(NC(=O)N1CCCCC1)c1ccccc1`, -30.9%. As to `COc1cc(-c2cc(C(=O)Nc3cccc(C(C)=O)c3)c3ccccc3n2)cc(OC)c1OC`, the inhibition is 63.6% (active).

On to `Cc1cccc(/N=C/c2c(O)ccc3oc4c(c23)CCCC4)n1`, for which the inhibition was 3.8%.

For the molecule `COc1cc2ncnc(NCc3cc(F)ccc3F)c2cc1OC`, the inhibition is 0.3%. For `Cc1ccc(C(=O)CSc2nnc(-c3ccccc3N)n2C)cc1C` the value was -30.8%.

In the case of `Oc1c(C=NCc2ccc(F)cc2)[nH]c2ccc(Br)c(Cl)c12`, the inhibition is -16.1%. To `O=C1/C(=C\c2ccc(O)cc2)SC(=S)N1Cc1ccccc1` belongs -9.6%. As for `O=C(C[N+]1(CC#Cc2ccccc2)CCCCC1)c1ccccc1`, the inhibition is 47.4% (active).

For `C/C(CC(=O)NCc1ccc(Cl)cc1)=N\NC(=O)Cc1ccccc1`, the inhibition was -22.7%. To `CN(CCO)c1ccc(/C=N/Nc2nncc3ccccc23)cc1` belongs 57.1% (active). To `Nc1ccccc1Nc1ccccc1` belongs 48.8%; to `Cc1cc(N2CCN(c3nc(-c4ccccc4)cs3)CC2)c2ccccc2n1`, -3.1%. For the molecule `CCCn1c(SCC(=O)Nc2nnc(C(C)C)s2)nc2c1c(=O)n(C)c(=O)n2C`, the inhibition is 34%. To `NC(=O)C1CCN(Cc2ccc(OCc3ccccc3)cc2)CC1` belongs -29.8%; to `CCOC(=O)C1=C(C)N(C)C(=S)NC1c1ccc(Cl)cc1Cl` (centres undefined), -11.6%; to `CN(Cc1ccccc1)c1ncnc(N)c1[N+](=O)[O-]`, 46%. Turning to `O=C(NC1CCCN(Cc2ccc(Cl)cc2)C1)c1c(F)cccc1F` (centres undefined), the inhibition is -4.9%.

On to `CCOC(=O)C1CCN(C(=O)CCCn2nc(C)c3c(C)n(-c4ccc(C)cc4)nc3c2=O)CC1`, for which the inhibition was -4.8%. For `O=C(CCN1C(=O)C2CC=C(Cl)CC2C1=O)NC1CCCCC1` (centres undefined) the value was -1.2%; for `c1ccc(CCn2cnc3ccccc32)cc1`, -43.2%. As for `CCOC(=O)c1c(CN2CCOCC2)n(-c2ccccc2)c2cc(Br)c(O)cc12`, the inhibition is 67% (active). As to `CC(=O)c1ccccc1NC(=O)CCCNC(=O)c1ccc(Cl)cc1`, the inhibition is 17.3%. To `Cc1cc(C)c2c(N)c(C(=O)NN)sc2n1` belongs -9.3%; to `CC(C)NC(=O)c1ccc(COc2ccc(C(C)(C)C)cc2)o1`, 29.6% (active); to `N#C/C(=C\c1ccc(OCC(N)=O)cc1)c1ccccc1`, -59.4%. For `O=C(/C(N=Nc1cccc(C(F)(F)F)c1)=C(/O)c1cccs1)C(F)(F)F` the value was 58.5% (active); for `O=C(c1cc2ccccc2oc1=O)N(Cc1ccc2c(c1)OCO2)Cc1ccco1`, -2.2%; for `CC(=O)Nc1ccc(NC(=O)c2nc(S(=O)(=O)Cc3ccccc3)ncc2Cl)cc1`, 11.7%. To `CCOC(=O)c1cnc2ccc(C(=O)OC)cc2c1Nc1ccc(C(=O)O)cc1` belongs -16.9%.

Turning to `NC(=O)C1=C[C@@H](c2csc3ccccc23)C[C@@H](OCCCCO)O1`, the inhibition was -3.6%. For `CC(C)(Cc1ccc(O)cc1)NC(=O)c1ccccc1` the value was 43.7%; for `CCOC(=O)c1cnc(SCC(=O)Nc2ccc(N3CCOCC3)cc2)nc1N`, -15%. For `N#C/C=C1\n2c(nc3ccccc32)OC12CCCCC2` the value was -4%.
